We go through eleven sequences from article PMC3919609, “Deep sequencing of large library selections allows computational discovery of diverse sets of zinc fingers that bind common targets”.

One assay concerns the target RA three-finger array, finger 2 TSWNLRS (synthetic construct (mouse Zif268 …, UniProt P08046 333-418, E352N;T354R;R355A;R377T;D379W;H380N;T382R;T383S;D407A;E408N;R409L;K410V)). Kind of assay: Zn; 100 nM beta-estradiol; yeast GFP reporter, 12 h induction, 3 biological replicates. The note with it: tags: estrogen receptor LBD - VP16 fusion (left out); vector residues GT and GS kept at the ends; dsDNA, one strand shown.
For the sequence GAGAAGAAG, the binding signal was 0.437 ± 0.032 mean GFP / mean GFP of Zif268 on its consensus site.

With GAGCAGAAG, the binding signal was 1.13 ± 0.189 mean GFP / mean GFP of Zif268 on its consensus site.

Regarding GAGGAGAAG, the binding signal was 0.103 ± 0.007 mean GFP / mean GFP of Zif268 on its consensus site.

For GAGCATAAG, the binding signal is 0.344 ± 0.012 mean GFP / mean GFP of Zif268 on its consensus site.

A further assay addresses RA three-finger array, finger 2 ASSNLRA (synthetic construct (mouse Zif268 …, UniProt P08046 333-418, E352N;T354R;R355A;R377A;D379S;H380N;T382R;T383A;D407A;E408N;R409L;K410V)). The description is as above. Conditions: tags: estrogen receptor LBD - VP16 fusion (left out); vector residues GT and GS kept at the ends; dsDNA, one strand shown.
Take GAGCAGAAG: the binding signal is 0.103 ± 0.004 mean GFP / mean GFP of Zif268 on its consensus site.

In the case of GAGCACAAG, the binding signal is 0.225 ± 0.031 mean GFP / mean GFP of Zif268 on its consensus site.

GAGCATAAG: the binding signal was 0.875 ± 0.05 mean GFP / mean GFP of Zif268 on its consensus site.

Another assay concerns the target RA three-finger array, finger 2 RSGNLRS (synthetic construct (mouse Zif268 …, UniProt P08046 333-418, E352N;T354R;R355A;D379G;H380N;T382R;T383S;D407A;E408N;R409L;K410V)). Described as above. The note with it: tags: estrogen receptor LBD - VP16 fusion (left out); vector residues GT and GS kept at the ends; dsDNA, one strand shown.
Take GAGCAAAAG: the binding signal was 0.138 ± 0.011 mean GFP / mean GFP of Zif268 on its consensus site.

Take GAGAAGAAG: the binding signal was 0.587 ± 0.052 mean GFP / mean GFP of Zif268 on its consensus site.

In the case of GAGCAGAAG, the binding signal is 0.997 ± 0.075 mean GFP / mean GFP of Zif268 on its consensus site.

Regarding GAGGAGAAG, the binding signal is 0.149 ± 0.009 mean GFP / mean GFP of Zif268 on its consensus site.

In the case of GAGCATAAG, the binding signal was 0.264 ± 0.005 mean GFP / mean GFP of Zif268 on its consensus site.

A further assay deals with Zif268 (Egr1) fingers 1-3 (Mus musculus, UniProt P08046 333-418). The description is as above. The note with it: dsDNA, one strand shown.
Regarding GCGTGGGTG, the binding signal was 0.878 mean GFP / mean GFP of Zif268 on its consensus site.

Regarding GCGTGGGGG, the binding signal is 0.059 mean GFP / mean GFP of Zif268 on its consensus site.

With GCGTGGGAG, the binding signal was 0.755 mean GFP / mean GFP of Zif268 on its consensus site.

With GCGTGGGCC, the binding signal is 0.147 mean GFP / mean GFP of Zif268 on its consensus site.

For the sequence GCGTGGGCG, the binding signal was 1 mean GFP / mean GFP of Zif268 on its consensus site.

The next assay concerns the target RA three-finger array, finger 2 QSGNLKS (synthetic construct (mouse Zif268 …, UniProt P08046 333-418, E352N;T354R;R355A;R377Q;D379G;H380N;T382K;T383S;D407A;E408N;R409L;K410V)). The assay is described as above. The note with it: tags: estrogen receptor LBD - VP16 fusion (left out); vector residues GT and GS kept at the ends; dsDNA, one strand shown.
With GAGCAAAAG, the binding signal is 0.463 ± 0.041 mean GFP / mean GFP of Zif268 on its consensus site.

GAGCAGAAG: the binding signal was 0.174 ± 0.003 mean GFP / mean GFP of Zif268 on its consensus site.

As to GAGCACAAG, the binding signal was 0.219 ± 0.008 mean GFP / mean GFP of Zif268 on its consensus site.

Regarding GAGCATAAG, the binding signal was 0.226 ± 0.01 mean GFP / mean GFP of Zif268 on its consensus site.
